# Measured values published in ChEMBL document CHEMBL3988442, “University of Dundee, Small-Polar-MMV Screening Library” (2021).
# The campaign covered roughly 48,000 compounds. About 13,000 (27%) showed an effect of 50% or more. The list shows a part of the results.
# System: Wolbachia pipientis
# Assay: Anti-Wolbachia Cell-Based Screen
# Type: functional
# Set-up: scale not given: in the data most compounds retested in dose-response had high values
# Settings: 5 µM
row,Structure (SMILES),Percent Effect [%]
1,COCC1CC2(CCN(c3ccccn3)CC2)CN1C(C)C.O=C(O)C(F)(F)F.O=C(O)C(F)(F)F (stereo not drawn),104.7
2,O=C(O)C(F)(F)F.O=C(O)C(F)(F)F.O=C1CO[C@@H]2CN(CC3CCOCC3)C[C@H]2N1Cc1ccncc1,87.76
3,Cc1ccc(C(=O)N2C[C@H](N3CCOCC3)[C@@H]3OCCC[C@@H]32)cn1.O=C(O)C(F)(F)F.O=C(O)C(F)(F)F,103.6
4,O=C1N(Cc2ccccn2)C[C@H]2CN(C3CCOCC3)CCN12,0.5644
5,COCC1CC2(CCN(c3cccc(C)n3)CC2)CN1C(C)C.O=C(O)C(F)(F)F.O=C(O)C(F)(F)F (stereo not drawn),94.82
6,COc1c(CNCCc2c[nH]c3ccccc23)c(C(C)C)nn1C,95.04
7,O=C(O)C(F)(F)F.O=C(O)C(F)(F)F.O=C(O)C(F)(F)F.c1cncc(CN2CCN3C[C@H](Oc4cncnc4)C[C@H]3C2)c1,97.08
8,CC(Cn1ccnc1)NCc1csc2c1CCCC2 (stereo not drawn),-4.512
9,O=C(NC[C@H]1C[C@@H]2CCN1C[C@@H]2CN1CCCCC1)Nc1ccsc1,3.271
10,CN(C)c1cc(C2CCCNC2)ccn1.Cl.Cl (stereo not drawn),113.5
11,COCCN1C[C@@H](C)[C@@]2(COCCN(C(=O)c3ccccn3)C2)C1.O=C(O)C(F)(F)F.O=C(O)C(F)(F)F,-2.288
12,CCOC(=O)CN1C[C@@H]2OCCN(c3ncc(F)cn3)[C@@H]2C1,86.46
13,COc1ccc(CNC(C)Cn2cccn2)cc1OC (stereo not drawn),104.4
14,Cc1nc(CC(=O)N2CCN(C(C)c3ccccc3F)CC2)cs1 (stereo not drawn),-7.662
15,O=C(O)C(F)(F)F.O=C(O)C(F)(F)F.O=C(O)C(F)(F)F.c1cc(CN2CCCC23CCCN(Cc2ccoc2)C3)ccn1 (stereo not drawn),6.786
16,O=C(O)C(F)(F)F.O=S1(=O)NCC2(CCNCC2)COc2ccccc21,-6.327
17,CNC(=O)[C@H]1C[C@@H]2CN(Cc3cccnc3OC)C[C@@H]2N1C(C)C.O=C(O)C(F)(F)F.O=C(O)C(F)(F)F.O=C(O)C(F)(F)F,5.567
18,Cc1cccc(CN2CC[C@@H]3[C@@H]2CCN3C(=O)Cc2cccs2)n1.O=C(O)C(F)(F)F.O=C(O)C(F)(F)F,101.6
19,Cn1cc(CN2CC[C@@H]3[C@@H]2CCN3C(=O)Cc2cccc(F)c2)cn1.O=C(O)C(F)(F)F,-1.291
20,COCC1CC2(CCN(Cc3ccccn3)CC2)CN1C(C)C (stereo not drawn),-12.67

row,Structure (SMILES),Percent Effect [%]
1,CC(C(=O)N(C)C)N1CCCN(C(=O)Oc2ccccc2)CC1 (stereo not drawn),-7.894
2,COc1ccc(F)cc1C(=O)C1CCCN(Cc2ccc(C)s2)C1 (stereo not drawn),-15.99
3,Cc1nc(CN2CCN3C[C@H](Oc4cncnc4)C[C@H]3C2)cs1.O=C(O)C(F)(F)F.O=C(O)C(F)(F)F,123.6
4,CCCn1nc(C)c(-c2cncn2CC2(N(C)C)CCC(C)CC2)c1C (stereo not drawn),117
5,O=C(N1CCCC1)N1C[C@@H]2CCNC[C@@H]21,-24.15
6,CC(C)NC1CC2(CCNCC2)c2cc(F)ccc21.Cl.Cl (stereo not drawn),1.689
7,CC(C)N1CCC(N(C)c2ccnc(N(C)C)n2)CC1,15.64
8,CC(NC(=O)CN1CCCC1=O)c1ccc(Cl)s1 (stereo not drawn),-9.497
9,O=C(O)C(F)(F)F.O=C(O)C(F)(F)F.O=S(=O)(c1cccnc1)N1C[C@@H]2COC[C@]2(CN2CCOCC2)C1,-9.184
10,CN1CCN(C[C@H]2CN3CC[C@H]2C[C@@H]3CNC(=O)c2ccco2)CC1,-8.219
11,O=S(=O)(NC[C@H]1C[C@@H]2CCN1C[C@@H]2CN1CCOCC1)c1ccccc1,-10.01
12,CN(Cc1nc(C2CC2)no1)C(=O)CN1CC(c2ccccc2)CC1=O (stereo not drawn),-16.31
13,CC(=O)N1C[C@H]2CNC[C@@]2(C(=O)NCCCOc2cccnc2)C1,-25.71
14,COCCN1CCN(c2ccc(C)nn2)Cc2cccnc21.O=C(O)C(F)(F)F,-12.27
15,Cl.Cl.O=C1NC2(CCNCC2)CC1c1ccncc1 (stereo not drawn),-8.002
16,CN(C)CCN(C(=O)Cc1ccc2c(c1)OCCO2)C1CCN(C)CC1.O=C(O)CC(O)(CC(=O)O)C(=O)O,109
17,Cc1noc(CN2CC=C(c3cnn(C4CCS(=O)(=O)C4)c3)CC2)n1 (stereo not drawn),-14.25
18,NC(=O)CN1CCCN(C(=O)Cc2ccc3c(c2)OCO3)CC1,-4.573
19,Cc1ccccc1CC(=O)N1C[C@@H](O)[C@H](N2CCN(C)CC2)C1,176.4
20,Cc1oc(-c2ccco2)nc1CC(=O)N1CCN(C2CCC2)CC1,0.04228

row,Structure (SMILES),Percent Effect [%]
1,COC(=O)N1CC2(CCNCC2)c2cc(Cl)ccc21.Cl,101.7
2,O=C(O)C(F)(F)F.c1cc(COC[C@H]2CCC[C@]23CNCCO3)ccn1,99.79
3,CC(C)NC(=O)[C@H]1C[C@@H]2[C@@H](C1)OCCN2Cc1ccccn1.O=C(O)C(F)(F)F.O=C(O)C(F)(F)F,2.364
4,O=C(O)C(F)(F)F.O=C1[C@@H]2CN(Cc3ccccn3)C[C@H]2CCN1c1cncnc1,16.77
5,O=C(c1nc(=O)[nH]c2ccccc12)N1CCCC2(CCNC2)C1 (stereo not drawn),12.22
6,O=C(O)C(F)(F)F.O=C(O)C(F)(F)F.O=C1CC[C@@H]2[C@@H](CCN2Cc2ccncc2)N1c1ccccc1,-23.66
7,Cc1cccc(CN2CC[C@H]3[C@H]2CCN3C(=O)c2cnn(C)c2)n1.O=C(O)C(F)(F)F.O=C(O)C(F)(F)F,-8.772
8,CC(C)NC(=O)[C@@H]1C[C@H]2NCC[C@H]2O1.Cl,109.5
9,CS(=O)(=O)N1CCC2(CCCN(Cc3ccccn3)C2)C1.O=C(O)C(F)(F)F.O=C(O)C(F)(F)F (stereo not drawn),-1.492
10,Cc1ccc(NC(=O)CNC(C)Cc2ccsc2)cc1F (stereo not drawn),8.644
11,O=C(O)C(F)(F)F.c1cnc(N2CCCC3(COCCN(CC4CC4)C3)C2)nc1 (stereo not drawn),-4.915
12,CC(C)C(NC(=O)c1ccccc1)C(=O)N1CCC2(CC1)OCCO2 (stereo not drawn),-14.78
13,CC(=O)N1CCN([C@@H]2CN(C(=O)Cc3ccccc3C)C[C@H]2O)CC1,157.7
14,O=C1NCCC12CN(CC1CC1)CC21CCNCC1 (stereo not drawn),-8.947
15,Cc1cc(C)nc(C2CCCNC2)n1.Cl.Cl (stereo not drawn),131.4
16,CCC1CNCc2cc3c(C)ccc(C)c3nc2O1 (stereo not drawn),108.6
17,FC1(F)CCNCC12CCN(c1ccccn1)C2 (stereo not drawn),-2.564
18,CC1CCN(C[C@H]2CN3CC[C@H]2C[C@@H]3CNC(=O)c2ccco2)CC1,-5.154
